Screening data from PubChem BioAssay.
The list is not random: actives were taken first. Their share in the collection is about 19%.
SARS PLpro yeast = SARS-CoV PLP inhibition in yeast | S. cerevisiae expressing SARS-CoV PLpro, growth rescue | Potency, µM (series often up to 32.9 µM), without a hit: at the highest dose activity, positive = growth rescue, hits mostly activators | 0.19% of 330,000 active; calls by dose curve; note: potency is the fitted concentration of half-maximal effect; 0% is about no effect; nearly all actives have a fitted effect of over 55% in size
AMA1-RON2 inh = AMA1-RON2 (P. falciparum) interaction inhibition; 0.2% of 360,000 active; AlphaScreen AMA1-biotinylated RON2 peptide binding; Potency, µM (series often up to 58.2 µM), for the others: at the top dose activity change, negative = inhibition, most hits filed as inhibitors;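 note: potency is the fitted concentration of half-maximal effect; 0% = vehicle wells and -100% = peptide control; nearly all actives have a fitted effect of over 45% in size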
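AMA1 (3D7) with his tag at 25 nM final met compounds first, then biotinylated RON2 peptide at 25 nM; detection used donor plus acceptor beads, 10 µg/mL apiece, read by AlphaScreen after 30 min at room temperature.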
Pf growth 48h = inhibits P. falciparum growth in the first generation, 48 h | 5.9% of 310,000 active | P. falciparum luciferase growth in erythrocytes, 48 h | Potency, µM (top dose mostly 28.7 µM), inactives show at the highest dose activity change, negative = inhibition, most hits filed as inhibitors | AID 504832; note: potency is the fitted concentration of half-maximal effect; % is set by controls: 0 for no effect and ±100 for the full control effect
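First compound was added to culture medium, then infected red cells at 0.1% parasitemia and 2% hematocrit (final). After incubation at 37 C under 5% CO2, luciferase detection reagent was dispensed and light output recorded.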
Shiga inhibitor = inhibitors of Shiga toxin in Vero cells; Vero cells, Shiga toxin protein synthesis inhibition reporter; inhibition, % at 38.7 µM; 9.2% of 290,000 active; AID 2315; in the data active = inhibition mostly above about 28%, no sharp cut-off; inactive = mostly below about 43%; note: 0% is about no effect
CHX counter = counter-screen hit for Shiga toxin inhibitors, cycloheximide. cell reporter, cycloheximide protein synthesis inhibition counterscreen. max response, %. 12% of 300,000 active. AID 2314; in the data active = max response mostly above about 13%, no sharp cut-off; inactive = mostly below about 14%; note: read at 38.3 µM for the half of the compounds with a filed dose; 0% is about no effect
Pf growth 96h = P. falciparum growth inhibition at 96 hours; P. falciparum luciferase reporter growth, 96 h; Potency, µM (highest dose often 28.7 µM), without a hit: at the top dose activity change, negative = inhibition, hits mostly inhibitors; 6.9% of 320,000 active; AID 504834; note: potency is the fitted concentration of half-maximal effect; % is set by controls: 0 for no effect and ±100 for the full control effect
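Readout is luminescence from an integrated firefly luciferase in P. falciparum. Red cells, 2% hematocrit and 0.05% parasitemia final, were cultured with compound through two parasite generations (96 hours) at 37 C, 5% CO2.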
Numbers without * were called inactive; ? = inconclusive; / = no result given; [ ] = remark or other dose. Unless noted, calls come from the whole dose curve; as a rule, active = well fitted curve in the direction sought with a large enough effect; inconclusive = small, poorly fitted or top-dose-only effect, or another doubt; inactive = no such curve, though single readings can be large; an effect the other way counts as inactive or inconclusive.

SMILES | SARS PLpro yeast | AMA1-RON2 inh | Pf growth 48h | Shiga inhibitor | CHX counter | Pf growth 96h
Cn1c2ccccc2c(=O)c2ccc(C#CC3(O)CCCCC3)cc21 | -12.6% | 44.9% | -37.2% | 41.2* | 34.9* | -61.3%
COC(=O)c1c(NC(NC(=O)c2ccccc2)(C(F)(F)F)C(F)(F)F)sc2c1CCN(C)C2 | -16.1% | 40.0% | 8.28µM* | -3.8 | -3.2 | 2.33µM*
O=C(O)/C=C/C(=O)Nc1ccc(OC(F)(F)F)cc1Br | -5.1% | 2.5% | -23.3% | 7.9 | 4.4 | -23.2%
CCOC(=O)c1c(NC(=O)C2=C(C)NC(=S)NC2c2ccc(F)cc2)sc(C)c1C (centres undefined) | 7.2% | 108.7% | ? | 20.0 | 1.0 | ?
CCn1cc(C(=O)N(C)CC(OC)OC)c(=O)c2cc(S(=O)(=O)N3CCOCC3)ccc21 | -4.3% | 22.4% | 15.9% | -2.9 | -1.6 | 6.57µM*
COc1ccccc1/C=N/OCc1ccc(C#N)cc1 | 0.2% | 47.1% | 11.4% | 28.2 | 5.0 | 39.8%
COc1ccc(CCN(C)C(=O)CCCN2C(=O)c3cccc4cccc(c34)C2=O)cc1OC | -6.1% | 2.9% | ? | -8.1 | -1.3 | ?
CCOC(=O)C(Cc1ccccc1)NC(=O)Cn1nnc(-c2ccc(SC)cc2)n1 (centres undefined) | -12.8% | -5.9% | -10.3% | -8.1 | -2.1 | ?
O=C(Nc1ccc(F)cc1Cl)c1ccc2c(=O)n3c(nc2c1)CCCCC3 | -16.0% | 14.7% | 10.5% | 17.2 | 12.5 | 3.7µM*
CCOc1cccc(C(=O)Nc2cccc(NC(=O)c3ccco3)c2)c1 | 0.4% | -16.1% | -7.7% | 24.6 | 25.3* | 23.4%
CCN(CC)CCOC(=O)c1c(C)oc2ccc(OC)cc12 | -0.1% | 15.1% | 13.0% | 61.4* | 17.3 | -24.3%
CN(C(=O)CC1C(=O)NCCN1Cc1ccccc1C(F)(F)F)C1CCOCC1 (centres undefined) | 1.6% | 14.7% | 2.7% | -4.9 | 0.7 | 0.3%
Cc1nc(-c2ccc(C(=O)Nc3cccc(F)c3)cc2)cs1 | -7.4% | 12.4% | 176.4% | 17.7* | 16.9* | -6.3%
Cc1nn(C)cc1/C=N/NC(=O)Cn1cncn1 | -0.2% | -7.9% | 14.0% | 11.9 | 13.1 | 20.3%
COc1ccc(C)cc1S(=O)(=O)Nc1ccc2c(c1)OCO2 | -1.9% | 5.5% | 0.0% | 15.8 | -2.8 | -11.1%
COc1cc(CNCCc2ccc(S(N)(=O)=O)cc2)ccc1OCC(=O)N1CCCCC1 | -7.6% | -0.5% | 5.1% | -11.7 | -2.8 | 4.15µM*
COc1ccc2c(c1)O/C(=C\c1ccco1)C2=O | -5.8% | -22.6% | 126.4% | 38.2 | 29.7* | 114.0%
Cc1ccccc1S(=O)(=O)N(C)C[C@H]1OCc2cnnn2CCCC(=O)N([C@H](C)CO)C[C@H]1C | / | -3.4% | / | / | / | /
O=C(Nc1ccc(F)c(Cl)c1)c1ccc2c(c1)OCO2 | -4.2% | 5.7% | 177.8% | 105.3* | 50.8* | ?
COc1cccc2sc(Nc3nc4ccc(NC(C)=O)cc4s3)nc12 | -6.8% | 43.0% | ? | 44.0* | 21.8* | ?
COc1ccc(OC)c(N/C(C)=C/C(=O)c2ccncc2)c1 | -10.1% | -10.4% | -17.1% | -11.3 | -3.2 | 173.2%
CC(C)CC1NC(=O)N(CC(=O)N(C)C2CCCCC2)C1=O (centres undefined) | 3.1% | 1.1% | / | / | / | /
COc1cc(C(=O)Nc2nc3ccccc3s2)ccc1OCc1c(C)noc1C | -2.3% | 3.3% | 11.7µM* | 11.6 | 18.5* | ?
COc1ccc(Nc2nc(N)nc(CN3CCOCC3)n2)cc1 | 11.0% | 41.2% | 5.1% | 14.9 | 4.6 | 7.6%
CC(=O)Nc1cccc(-c2cc(C)c3cc4c(cc3n2)OCO4)c1 | -1.7% | -3.4% | 23.9% | 109.0* | 36.7* | 79.5%
SMILES | SARS PLpro yeast | AMA1-RON2 inh | Pf growth 48h | Shiga inhibitor | CHX counter | Pf growth 96h
Cc1ccc(-c2nc3c4ccccc4ccn3c2CN2CCCCC2)cc1 | 1.2% | -7.5% | 9.28µM* | 58.8* | 32.4* | -13.7%
CCN1CCN(C(=O)NS(=O)(=O)c2ccc(C)cc2)CC1 | 0.9% | -0.5% | -1.4% | -3.4 | -1.9 | 1.8%
CCc1cc(=O)oc2c3c(cc(OCC(=O)NCCN4CCOCC4)c12)OC(C)(C)CC3 | 7.3% | -1.0% | ? | -2.3 | -2.9 | 9.28µM*
COC(=O)COc1cccc(NC(=O)COc2ccccc2)c1 | -18.3% | -2.8% | 14.9% | 0.4 | 0.7 | 2.8%
O=C(COC(=O)c1c2c(nc3ccccc13)CCN(Cc1ccccc1)C2)Nc1c(F)cccc1F | -0.2% | -3.7% | 0.0% | 17.2 | 0.2 | 10.4µM*
CS(=O)(=O)CC(=O)Nc1ccc2nc3n(c(=O)c2c1)CCCCC3 | 1.4% | -22.3% | 5.2% | 5.7 | -0.7 | 5.7%
CSc1nc(-c2ccccc2)nn1C(=O)c1ccccc1 | -9.3% | -12.7% | 12.0% | 45.1 | 14.4* | 61.3%
CN1CCc2c(sc3nc(NN)n(Cc4ccccc4)c(=O)c23)C1 | 1.5% | 37.7% | 3.7µM* | -2.6 | 8.2 | 2.08µM*
CCCNC(=O)c1cc(C2CCCN(C(=O)c3ccccc3)C2)on1 (centres undefined) | / | 20.5% | / | / | / | /
CCOC(=O)C(CC)Sc1nc2c(c(=O)[nH]c(=O)n2C)n1CCc1ccccc1 (centres undefined) | 5.5% | -20.5% | 10.4µM* | -19.1 | -2.1 | 11.7µM*
CCCCCC(=O)c1c(C)[nH]c(C(=O)OCC)c1C | -38.2% | -16.2% | ? | 103.9* | 17.1* | ?
O=c1c2nnn(-c3ccc(Br)cc3)c2ncn1Cc1ccccn1 | 0.5% | 4.6% | 37.2% | 23.5 | 12.8 | 57.3%
COc1ccc(NS(=O)(=O)c2ccc(F)c(F)c2F)cc1S(=O)(=O)N1CCOCC1 | -8.0% | -2.4% | ? | / | / | -7.7%
Cc1ccc2c(c1)c1nnc(SCC(=O)NC3CC3)nc1n2C | 1.7% | / | -2.8% | -9.5 | -7.0 | ?
CCOc1c(N2CCOCC2)c(=O)c1=O | 2.5% | 17.0% | 6.5% | -6.8 | -1.0 | -8.3%
O=C(CN1CCCC1)N1c2ccccc2Sc2ccc(Cl)cc21 | -3.7% | -8.8% | -15.6% | -15.0 | -2.2 | 5.8%
Cc1ccc(NC(=S)Nc2ccc(OC(F)F)c(Cl)c2)cc1Cl | -26.7% | 40.0% | ? | 35.8 | 11.6 | ?
CCOC(=O)/C(C#N)=N/Nc1c(C)n(C)n(-c2ccccc2)c1=O | -0.4% | 126.8% | -25.0% | 15.1 | -5.5 | ?
Brc1ccc(C2=CSC3=NCCN23)cc1 | -0.5% | -1.3% | ? | 7.0 | -2.1 | 29.0%
Cc1c(C(=O)N(C)CCCCN2CCOCC2)oc2c(F)cccc12 | -2.3% | 0.8% | -7.5% | / | 15.2* | ?
Cc1ccc(C)c(NC(=O)C2CCCN(S(=O)(=O)c3c(C)noc3/C=C/N(C)C)C2)c1 (centres undefined) | 0.2% | -8.6% | ? | 0.9 | -3.3 | 1.6%
COc1ccc(C2NC(=O)C(C#N)=C(S)N2c2ccc(C)cc2)cc1OC (centres undefined) | -0.8% | 5.7% | 15.3% | 2.3 | 13.2 | -22.1%
Cc1c(C=O)c2ccccn2c1C(=O)c1ccccc1 | -8.3% | 9.4% | -9.1% | -17.8 | -2.2 | /
CCCCC(C(=O)NC(C)(C)C)N(Cc1ccccc1Cl)C(=O)c1snc(C(N)=O)c1N (centres undefined) | -2.0% | -12.2% | 10.4µM* | -7.8 | 0.5 | 86.3%
Cc1cc(NC(=O)C(C)Oc2ccccc2)no1 (centres undefined) | -0.7% | 7.4% | 0.0% | 1.1 | 2.9 | -4.9%
